High-throughput results as filed in PubChem.
HP1b chromo inh: HP1-beta chromodomain-methylated histone interaction inhibition; Potency, µM (titrated, usually from 114 µM), without a hit: at the highest dose activity change, negative = inhibition, actives largely listed as inhibitors; AID 540317; P83916; AlphaScreen HP1-beta / biotin-H3K9me3 peptide binding; 0.56% of 390,000 active; note: nearly all actives have a fitted effect of over 70% in size
Target sequence (P83916 whole entry, looked up): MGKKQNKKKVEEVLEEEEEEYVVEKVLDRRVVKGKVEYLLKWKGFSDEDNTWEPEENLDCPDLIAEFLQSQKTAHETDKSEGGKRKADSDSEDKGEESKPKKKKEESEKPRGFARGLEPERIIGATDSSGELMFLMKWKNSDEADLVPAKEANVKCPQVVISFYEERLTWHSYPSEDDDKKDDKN
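AlphaScreen: HP1-beta (50 nM) preformed 30 min with biotin-H3(1-18)K9me3 peptide (50 nM) in PBS pH 7.4, 0.01% Tween-20. Compound added for 30 min at RT, then streptavidin donor/nickel chelate acceptor beads (10 ug/mL) for 30 min.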
L3MBTL1 block: L3MBTL1 (human) inhibition | Q9Y468 | AlphaScreen L3MBTL1–H3K9me1 peptide binding | Potency, µM (top dose mostly 57.1 µM), without a hit: at the highest dose activity, negative = inhibition, most hits filed as inhibitors | 0.66% of 230,000 active; note: % is set by controls: 0 for no effect and ±100 for the full control effect; nearly all actives have a fitted effect of over 60% in size
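L3MBTL1 (50 nM) pre-complexed 30 min with biotinylated H3(1-15)K9me1 peptide (75 nM), then compounds added for 30 min at room temperature; AlphaScreen streptavidin donor/nickel chelate acceptor beads (10 ug/mL final) read after 30 min dark incubation.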
BAZ2B block: blocks human BAZ2B; Q9UIF8; AlphaScreen BAZ2B-H3K14Ac peptide displacement; Potency, µM (doses to about 114 µM), inactives show at the top dose activity change, negative = inhibition, usual class: inhibitors; 4.4% of 360,000 active; AID 504333; note: % is set by controls: 0 for no effect and ±100 for the full control effect; nearly all actives have a fitted effect of over 60% in size
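Compounds, titrated to a top concentration of 110 uM, were incubated 30 min at room temperature with preformed BAZ2B/acetyl-K14 H3 peptide complex (50 nM each). Proximity signal was measured by AlphaScreen after 20 min with beads.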
JMJD2A Tudor inh: inhibitors of human JMJD2A Tudor domain; AlphaScreen JMJD2A-Tudor / H3K4me3 peptide binding; Potency, µM (titrated, usually from 114 µM), inactives show at the top dose activity change, negative = inhibition, actives largely listed as inhibitors; 4.4% of 390,000 active; AID 504339; note: % is set by controls: 0 for no effect and ±100 for the full control effect; nearly all actives have a fitted effect of over 50% in size
Sfp inh: blocks B. subtilis Sfp PPTase activity; Q9F4F7; Biochemical Sfp PPTase activity, qHTS; Potency, µM, for the others: largest response in the series, negative = inhibition, most hits filed as inhibitors; 3.5% of 310,000 active; AID 1490;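 note: the enzyme is Sfp with the accession as filed and its product quenches rhodamine fluorescence; 0% = enzyme reaction without inhibitor and -100% = no enzyme wells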
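Step 1, compound plus 15 nM Sfp-PPTase, 15 min, room temperature. Step 2, add rhodamine-CoA (5 uM) and BHQ-2-YbbR (12.5 uM). Step 3, read 525/598 nm fluorescence at 0 and 30 min.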
G9a block: blocks human histone lysine methyltransferase G9a; Q96KQ7; G9a H3K9 monomethylation, AlphaScreen, 2 h; Potency, µM (doses to about 102 µM), for the others: at the highest dose activity, negative = inhibition, hits mostly inhibitors; 8.8% of 350,000 active; AID 504332; note: % is set by controls: 0 for no effect and ±100 for the full control effect; nearly all actives have a fitted effect of over 75% in size
Target sequence (Q96KQ7 913-1193 limits assumed): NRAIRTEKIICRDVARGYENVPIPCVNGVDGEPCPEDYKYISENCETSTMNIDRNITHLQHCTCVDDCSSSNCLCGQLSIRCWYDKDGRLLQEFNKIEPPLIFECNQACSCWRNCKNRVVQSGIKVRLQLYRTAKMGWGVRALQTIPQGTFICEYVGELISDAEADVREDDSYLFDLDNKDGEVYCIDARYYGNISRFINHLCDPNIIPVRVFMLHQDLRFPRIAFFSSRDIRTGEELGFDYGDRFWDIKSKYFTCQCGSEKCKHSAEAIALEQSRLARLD
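G9a (20 nM) was preincubated 15 min with compound, then reacted 2 h at room temperature with 500 nM biotin-H3K9 peptide and 20 µM SAM. Monomethyl-H3K9 detected by AlphaScreen using anti-H3K9me1 antibody.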
An asterisk follows results filed as active; u = inconclusive; x = not tested or not shown; [ ] = remark or other dose. This is a sample that favours compounds with a hit; in the whole collection about 12% have one here. Calls come from the whole dose curve; as a rule, active = well fitted curve in the direction sought with a large enough effect; inconclusive = small, poorly fitted or top-dose-only effect, or another doubt; inactive = no such curve, though single readings can be large; an effect the other way counts as inactive or inconclusive. Potency is the fitted concentration of half-maximal effect.

SMILES	HP1b chromo inh	L3MBTL1 block	BAZ2B block	JMJD2A Tudor inh	Sfp inh	G9a block
Cc1oc2c(c1C(=O)c1ccc(Cl)cc1)C(=O)C(=O)c1ccccc1-2	3%	-4%	u	u	u	u
Cc1ccc(NC(=O)CC2SC(=NC3CCCCC3)NC2=O)cc1 (stereo not drawn)	42%	1%	-2%	-12%[57.1 µM]	-2%	89µM*
Cc1cccc(C)c1NC(=O)N1CCC(C(=O)c2ccc(F)cc2)CC1	-18%	x	0%	-9%	18%	39%
CCNC(=O)/C(C#N)=C/c1c(N(Cc2ccccc2)Cc2ccccc2)nc2ccccn2c1=O	-26%	-8%	-11%	u	-16%	-1%[59 µM]
Cc1ccc(C)c(-n2c3nc(=O)n(C)c(=O)c-3cc3ccccc32)c1	36%	-21%	-35%	-15%	-11%	79µM*
NC(=N\N=Cc1ccccc1)/C(N)=N/N=Cc1ccccc1	14%	x	x	-23%	x	x
O=C(CCCOc1ccc(Cl)cc1Cl)N1CCc2ccccc2C1	119%	-4%	68%	84%	18µM*	30%[59 µM]
Oc1cc2c(cc1CN1CCc3ccccc3C1)OCO2	-3%	x	-32%	u	-1%	20µM*
COc1cc(-c2nnc(NC(=O)CS(=O)(=O)c3ccc(C)cc3)o2)cc(OC)c1OC	31%	-7%	45µM*	25µM*	x	10%
COc1ccc(CN(Cc2ccccn2)S(=O)(=O)c2ccc(-n3cnnn3)cc2)cc1	17%	2%	-11%	-17%	8%	11%
CC[C@H](C)/C=C/C1=CC2=C(Cl)C(=O)[C@@]3(C)OC(=O)C(C(=O)[C@H](C)[C@@H](C)O)=C3C2=CO1	u	x	x	56µM*	x	x
COc1ccc2c(Sc3ccccc3)c(C(=O)NCC(C)c3ccccc3)[nH]c2c1 (stereo not drawn)	18%	x	-7%	-16%	x	-29%[59 µM]
Cc1cc(N2C(=O)C(O)=C(C(=O)c3cc4ccccc4o3)C2c2ccc(OC(C)C)cc2)no1 (stereo not drawn)	15%	x	-16%	-3%	9%	35µM*
O=C(CCn1c(=O)oc2ccccc21)NCCN1CCc2ccccc2C1	18%	7%	7%	50µM*	-8%	u
Cc1cc(-c2n[nH]c(=S)n2/N=C/c2sccc2C)n[nH]1	u	-4%	u	3.2µM*	u	1.3µM*
O=C(O)Cc1ccc(C(=O)c2ccc(Cl)cc2Cl)s1	135%	64%	166%	118%	3%	9%
O=[S+]([O-])(c1ccc2c(c1)OCCO2)N1CCN([S+](=O)([O-])c2c(F)cc(O)cc2F)CC1	x	x	x	-23%	x	x
O=C(O)CN1CCN(c2ncc(C(F)(F)F)cc2Cl)CC1	9%	4%	-12%	-28%	3%	50µM*
O=C(O)c1ccc2c(=O)n(-c3ccccc3)c(=S)[nH]c2c1	47%	x	-19%	6%	-18%	u
O=S(=O)(c1ccccc1)N1CCN(S(=O)(=O)c2ccc3c(c2)OCCO3)CC1	x	x	x	-11%	x	x
COc1ccc(C(=O)OCCN2CCCCC2)cc1	31%	x	-18%	-2%	20%	6%[59 µM]
Cc1cccn2c(=O)c3cc(C(=O)NC4CCCCC4)c(=N)n(Cc4ccccc4)c3nc12	34%	x	25µM*	-5%	28µM*	10µM*
COc1cc(C(=S)N2CCCC2)cc(OC)c1O	-25%	x	-3%	2%	50µM*	32µM*
CCCCn1nc2cc(C(=O)NC3CCCc4ccccc43)ccc2c1OCC (stereo not drawn)	37%	-4%	-4%	-12%	8%	-1%[12.7 µM]
Cc1ccc(C2=N/C(=C\c3cccs3)C(=O)N2Nc2ccccc2)cc1	u	-17%	35µM*	u	-5%	u
C/C(=N\O)C(C)(C)Nc1ccc(Br)cc1	36%	-3%	3%	-22%	11%	-44%
CC(Cc1c[nH]c2ccccc12)C(=O)NCc1ccco1 (stereo not drawn)	u	x	50µM*	u	9%	32µM*
